# Test results published in PubChem BioAssay (NCATS).
# Records with an inconclusive call do not appear. Calls of active or inactive are those of the source. Calls follow the shape of the dose curve; as a rule, active = well fitted cell-killing curve with a large enough effect; inconclusive = small, poorly fitted or top-dose-only effect; inactive = no such curve, though single readings can be large or run the other way.
# Assay: qHTS of pediatric cancer cell lines to identify multiple opportunities for drug repurposing: Primary screen for NB-EBc1 cells (AID 1347095);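 also: plate controls were DMSO neutral control for no effect and bortezomib for full effect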
# Settings: NB-EBc1 neuroblastoma viability, CellTiter-Glo luminescence, 48 h; series mostly up to 46 µM; activity change, negative = cytotoxic: at the top concentration
# Outline: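 ATP-based luminescence (CellTiter-Glo) quantifies viability after a 48-hour exposure. Compounds are dosed across 8 or 11 final concentrations; DMSO and 2.3 µM bortezomib serve as controls.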
row,SMILES,"activity change, negative = cytotoxic"
1,C[N+](C)(C)CCOC(=O)CCC(=O)OCC[N+](C)(C)C,20.7% (inactive)
2,C[C@]12C=CC(=O)C=C1CC[C@H]1[C@@H]3C[C@@H](O)[C@](O)(C(=O)CO)[C@@]3(C)C[C@H](O)[C@@]12F,22% (inactive)
3,CC(=O)OCC1=C(C(=O)O)N2C(=O)[C@@H](NC(=O)Cc3cccs3)[C@H]2SC1,23% (inactive)
4,CC(C)NNC(=O)c1ccncc1,24.5% (inactive)
5,CCN(CC)CCNC(=O)c1cc(S(C)(=O)=O)ccc1OC,23.6% (inactive)
6,O=C(O)CN(CCOCCOCCN(CC(=O)O)CC(=O)O)CC(=O)O,21.8% [at 0.597 µM] (inactive)
7,Cc1cccc(C)c1NC(=O)C(C)N (centres undefined),5.97% (inactive)
8,CSc1ccc(C(=O)c2[nH]c(=O)[nH]c2C)cc1,27.1% (inactive)
9,C[N+](C)(C)CCCCCCCCCC[N+](C)(C)C,10.9% (inactive)
10,Cc1nnc(SCC2=C(C(=O)O)N3C(=O)[C@@H](NC(=O)Cn4cnnn4)[C@H]3SC2)s1,16.7% (inactive)
11,NC(=O)N1c2ccccc2C=Cc2ccccc21,17.1% (inactive)
12,CC(C(=O)O)c1ccc(CC2CCCC2=O)cc1 (centres undefined),18.4% (inactive)
13,CCn1ccnc1CC1COc2ccccc2O1 (centres undefined),15.5% (inactive)
14,COc1ccc([C@@H]2Sc3ccccc3N(CCN(C)C)C(=O)[C@@H]2OC(C)=O)cc1,3.79% (inactive)
15,c1cnc(N2CCN(Cc3ccc4c(c3)OCO4)CC2)nc1,5.81% (inactive)
16,CN1CCN(CC(=O)N2c3ccccc3C(=O)Nc3cccnc32)CC1,16.9% [at 4.84 µM] (inactive)
17,CN(C)CCOC(=O)COc1ccc(Cl)cc1,32.9% (inactive)
18,Cc1ccc(=O)n(-c2ccccc2)c1,21.3% (inactive)
19,CN/C(=C\[N+](=O)[O-])NCCSCc1ccc(CN(C)C)o1,10.8% (inactive)
